Source: PubChem BioAssay (National Center for Advancing Translational Sciences (NCATS))
Only some compounds are listed: those with a hit (about 9.2% of all), similar ones and a draw of the others.
ELG1 DNA repair: qHTS screen for small molecules that inhibit ELG1-dependent DNA repair in human embryonic kidney (HEK293T) cells expressing luciferase-tagged ELG1. HEK293T ELG1-luciferase reporter, luminescence, 16 h; DNA damage induced by 5-fluorouridine. Potency, µM (top dose mostly 46.1 µM), most hits filed as inhibitors. 330,000 compounds, 2.3% hits. AID 504467, 2011; also: nearly all actives have a fitted effect of over 55% in size
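Overnight (16 hr) co-exposure of 2,000 cells/well to 5-fluorouridine and compound at 37 °C preceded detection. Luciferase was quantified via ONE-Glo luminescence; loss of signal denotes inhibition.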
FLuc counter: qHTS profiling assay for firefly luciferase inhibitor/activator using purifed enzyme and Km concentrations of substrates (counterscreen for miR-21 project); Potency, µM (doses to about 57.5 µM), usual class: inhibitors; AID 588342, 2011; 360,000 compounds, 6.9% hits; Luciferin 4-monooxygenase (Photinus pyralis), P08659; purified FLuc, Km substrates, luminescence inhibition; also: nearly all actives have a fitted effect of over 55% in size
Target sequence (P08659 whole entry, looked up): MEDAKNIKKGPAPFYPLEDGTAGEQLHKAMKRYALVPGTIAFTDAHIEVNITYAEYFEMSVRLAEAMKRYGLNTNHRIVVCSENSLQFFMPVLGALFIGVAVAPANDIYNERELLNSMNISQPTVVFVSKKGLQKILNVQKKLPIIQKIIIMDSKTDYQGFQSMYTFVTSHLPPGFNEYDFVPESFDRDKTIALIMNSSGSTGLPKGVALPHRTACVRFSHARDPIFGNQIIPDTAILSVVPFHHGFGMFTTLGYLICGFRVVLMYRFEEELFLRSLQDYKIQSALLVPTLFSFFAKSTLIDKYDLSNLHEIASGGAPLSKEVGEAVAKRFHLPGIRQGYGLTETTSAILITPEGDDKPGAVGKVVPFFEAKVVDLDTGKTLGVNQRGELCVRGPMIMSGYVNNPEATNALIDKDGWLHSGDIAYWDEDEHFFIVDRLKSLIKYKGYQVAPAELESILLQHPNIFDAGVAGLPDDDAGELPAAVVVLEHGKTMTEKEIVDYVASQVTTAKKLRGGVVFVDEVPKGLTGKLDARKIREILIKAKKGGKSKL
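Purified P. pyralis luciferase (10nM final) with 10uM D-luciferin and 10uM ATP (Km levels) in 50mM Tris acetate pH 7.5, 10mM Mg acetate, 0.01% Tween-20, 0.05% BSA; qHTS 6-point titration, ~60 µM downward; luminescence read.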
SMN2 splice enh: qHTS Assay for Enhancers of SMN2 Splice Variant Expression; HEK293 SMN2-luciferase splicing reporter, luminescence, 30-36 h; Potency, µM (top dose mostly 46.1 µM), actives largely listed as activators; 210,000 compounds, 2.8% hits; AID 1458, 2008; also: nearly all actives have a fitted effect of over 55% in size
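HEK293 cells carry an SMN2 […]–luciferase reporter in which exon 7 inclusion puts luciferase in frame. Cells were plated 10-12 h before compound addition, then incubated 30-36 h at 37C. ONE-Glo luminescence was read; sodium butyrate at 4.5 mM final served as control.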
Rab9 prom act: qHTS Assay for Rab9 Promoter Activators. Huh7 Rab9 promoter-luciferase reporter, luminescence, 24 h. Potency, µM (series often up to 9.22 µM), hits mostly activators. 320,000 compounds, 2.8% hits; also: nearly all actives have a fitted effect of over 60% in size
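Luciferase signal after 10 min detection reagent at ambient indicates Rab9 promoter upregulation; stably transfected Huh7 cells were treated 24 h with compound in DMSO at 37 °C, 5% CO2.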
NPC1 prom act: qHTS Assay for NPC1 Promoter Activators | Potency, µM (titrated, usually from 9.22 µM), most hits filed as activators | 320,000 compounds, 2.4% hits | Huh7 NPC1 promoter luciferase reporter, 24 h | AID 485313, 2010; also: nearly all actives have a fitted effect of over 60% in size
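Huh7 cells stably carrying NPC1 promoter–luciferase, plated in Opti-MEM with 10% FBS for 2 h, were exposed to compound in DMSO for 24 h at 37 °C; luciferase reagent was added for 10 min and luminescence read.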
ELG1 genotox: qHTS screen for small molecules that induce genotoxicity in human embryonic kidney (HEK293T) cells expressing luciferase-tagged ELG1. HEK293T ELG1-luciferase reporter, luminescence, 16 h. Potency, µM (doses to about 46 µM), hits mostly activators. 330,000 compounds, 1.3% hits. AID 504466, 2011; also: nearly all actives have a fitted effect of over 60% in size
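Quantitative HTS format in 1536-well plates. HEK293T ELG1-luciferase reporter cells receive test compound and are incubated 16 hr at 37 °C, 5% CO2; ONE-Glo added, 30 min room temperature, then luminescence read.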
Numbers stand for hits; - = inactive; ? = inconclusive; . = no result given; [ ] = another dose, or the depositor's remark. Calls follow the shape of the dose curve; as a rule, active = well fitted curve in the direction sought with a large enough effect; inconclusive = small, poorly fitted or top-dose-only effect, or another doubt; inactive = no such curve, though single readings can be large; an effect the other way counts as inactive or inconclusive.

SMILES	ELG1 DNA repair	FLuc counter	SMN2 splice enh	Rab9 prom act	NPC1 prom act	ELG1 genotox
CCc1ccc(NC(=O)c2cc(=O)c3ccc(C)c(C)c3o2)cc1	.	-	-	.	.	.
CCCS(=O)(=O)c1cnc(C2COc3ccccc3O2)nc1N (stereo not given)	?	0.12µM	.	-	-	?
CN(C)c1ccc(/C=N/NC(=O)CCCO)cc1	?	-	-	-	-	-
O=C(COC(=O)c1ccc(S(=O)(=O)N2CCCCC2)cc1)NCc1ccccc1	-	.	.	.	.	-
CC1CCc2nc(NC(=O)C3CC3)sc2C1 (stereo not given)	?	23.9µM	?	?	?	-
Clc1ccc(-c2nc(NCCCN3CCOCC3)c3ccccc3n2)cc1	23.1µM	-	.	-	-	-
CCOC(=O)c1scc(-c2ccc(C)cc2)c1S(=O)(=O)Nc1cc(Cl)ccc1OC	.	-	.	.	.	.
O=C(N/N=C/c1ccc(O)cc1)c1cc(-c2ccccc2)nc2ccccc12	-	5.4µM	.	-	-	-
CC(/C=N/NC(=O)CSc1nnc(SCc2ccccc2)s1)=C\c1ccco1	-	21.3µM	-	-	-	-
CC1(C)Cc2nc3sc(C(=O)NCCCO)c(N)c3cc2CS1	?	15µM	14µM	3.2µM	?	?
COc1ccc(CCn2c(N)c(C#N)c3nc4ccccc4nc32)cc1OC	23.1µM	-	-	-	-	-
O=[N+]([O-])c1ccc(Sc2cccc[n+]2[O-])c2nonc12	?	4.78µM	.	-	-	-
O=C(Nc1ccc(S(=O)(=O)N2CCc3ccccc32)cc1)c1ccc2c(c1)OCO2	?	-	-	-	-	23µM
COC(=O)C[C@H]1c2ccccc2C2=C(C[C@@H](C)[C@H]3C(=O)N(c4ccccc4)C(=O)[C@@H]23)N1C(=O)OC	.	.	-[9.22 µM]	.	.	.
COc1cc2cc(CNc3ccccc3)c(=O)n(CC(=O)Nc3cc(C)cc(C)c3)c2cc1OC	.	-	.	.	.	.
COc1cccc(-c2nc(=S)c3c(o2)CCCC3)c1	?	3.01µM	?	?	-	?
O=C(N/N=C/c1ccncc1)c1cccs1	?	?	.	-	-	?
O=C(Cc1ccccc1)NC(=S)Nc1ccc2oc(-c3ccccc3F)nc2c1	?	13µM	?	?	?	-
Cc1ccc(CNC(=O)c2cnc(N3CCCCC3)c3ccccc23)cc1	.	-	.	.	.	.
CCC(C)c1ccc(NC(=O)c2cccnc2)cc1 (stereo not given)	?	12µM	13µM	2.5µM	2.8µM	?
Cc1ccc2nc(-c3ccccc3)c(-c3ccccc3)nc2c1	-	-	.	-	-	-
O=C(/C=C/c1ccc(Cl)cc1Cl)NC(=S)Nc1ccccn1	?	?	-	0.89µM	1.1µM	?
Cc1cnc(C(=O)N2CCc3c([nH]c4ccccc34)C2c2ccc(F)cc2)cn1 (stereo not given)	?	-	.	-	-	-
CCOC(=O)c1sc(NC(C)=O)nc1C	-	-	-	-	-	-
COc1cc(/C=C/c2nc3ccc([N+](=O)[O-])cc3s2)ccc1OCC(=O)O	-	2.7µM	.	-	-	-
SMILES	ELG1 DNA repair	FLuc counter	SMN2 splice enh	Rab9 prom act	NPC1 prom act	ELG1 genotox
COc1cc2[nH]c3c(N4CCN(c5ccccn5)CC4)ncnc3c2cc1OC	?	13µM	-	-	-	-
COc1ccc(/C=C/c2ccc3cccc(O)c3n2)cc1Br	?	6µM	.	-	?	?
CCCCN(C(=O)CC1CCCC1)c1c(N)n(CCCC)c(=O)[nH]c1=O	-	-	.	-	-	-
CNS(=O)(=O)c1cn(CC(=O)NCc2ccc(F)cc2)cc1S(=O)(=O)NC	-	-	.	-	-	-
COc1cccc(C2=NN(S(C)(=O)=O)C(c3cn(-c4ccccc4)nc3-c3cccs3)C2)c1 (stereo not given)	.	?	-	.	.	.
Cc1nc2ccccn2c1-c1nnco1	-	-	-	-	-	-
Cc1ccc(NC(=O)CNCc2cccs2)c(Br)c1	?	26.9µM	.	-	-	?
Cc1cc(C)cc(NC(=O)CSc2oc(-c3ccco3)nc2S(=O)(=O)c2ccc(Cl)cc2)c1	.	-	-	.	.	.
